{
  "source": "PubChem BioAssay (NCATS)",
  "note": "Inconclusive results are not listed. Entries that show only a call come without a potency. Active and inactive are the calls of the source. Calls come from the whole dose curve; as a rule, active = well fitted inhibition curve with a large enough effect; inconclusive = small, poorly fitted or top-dose-only effect; inactive = no such curve, though single readings can be large or run the other way.",
  "data": [
    {"assay": "Primary qHTS for small molecule stabilizers of the endoplasmic reticulum resident proteome: Secreted ER Calcium Modulated Protein (SERCaMP) assay (AID 1508630)", "conditions": "SH-SY5Y GLuc-SERCaMP (Gaussia luciferase released on ER calcium loss) secretion, thapsigargin, luminescence; series mostly up to 38.4 µM", "procedure,_shortened": "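GLuc-SERCaMP-expressing SH-SY5Y cells, pretreated 16 h with compound, are challenged with thapsigargin to empty ER calcium stores; after 4 h, coelenterazine is added directly to the medium and luminescence is imaged.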", "values": [
      {"smiles": "CNc1nc(-c2ccc3c(N)n[nH]c3c2)cc(N2C[C@@H](C(=O)NC3CCCCC3)CC[C@@H]2C)n1", "Potency": "inactive"},
      {"smiles": "CCNC(=O)[C@H]1O[C@@H](n2cnc3c(N)nc(NCCc4ccc(CCC(=O)O)cc4)nc32)[C@H](O)[C@H]1O", "Potency": "inactive"},
      {"smiles": "O=C1NC(=O)C(=Cc2ccc(-c3ccc(F)cc3O)o2)S1", "Potency": "inactive"},
      {"smiles": "C[C@H]1[C@H](O)O[C@@H]2O[C@@]3(C)CC[C@@H]4[C@H](C)CC[C@@H]1[C@@]24OO3", "Potency": "inactive"},
      {"smiles": "COc1cc(C=CC(=O)O)ccc1O", "Potency": "inactive"},
      {"smiles": "CC[C@H]1OC(=O)[C@H](C)[C@@H](O[C@H]2C[C@@](C)(OC)[C@@H](O)[C@H](C)O2)[C@H](C)[C@@H](O[C@@H]2O[C@H](C)C[C@H](N(C)C)[C@H]2O)[C@](C)(O)C[C@H](C)C(=NOCOCCOC)[C@H](C)[C@@H](O)[C@]1(C)O", "Potency": "inactive"},
      {"smiles": "OCCn1cc(-c2ccc3c(c2)CCC3=NO)c(-c2ccncc2)n1", "Potency": "inactive"},
      {"smiles": "CCOC(=O)N1CCN([N+]([O-])=NOc2cc(ON=[N+]([O-])N3CCN(C(=O)OCC)CC3)c([N+](=O)[O-])cc2[N+](=O)[O-])CC1", "Potency": "inactive"},
      {"smiles": "CCCCCOC(=O)Nc1nc(=O)n([C@@H]2O[C@H](C)[C@@H](O)C2O)cc1F", "note": "(some centres undefined)", "Potency": "inactive"},
      {"smiles": "CC[C@]1(O)C[C@H]2CN(CCC3=c4ccccc4=N[C]3[C@@](C(=O)OC)(c3cc4c(cc3OC)N(C)[C@H]3[C@@](O)(C(N)=O)[C@H](O)[C@]5(CC)C=CCN6CC[C@]43[C@@H]65)C2)C1", "Potency": "inactive"},
      {"smiles": "CC(=O)OCC(=O)[C@@]1(O)CC[C@H]2[C@@H]3CCC4=CC(=O)C=C[C@]4(C)[C@@H]3[C@@H](O)C[C@@]21C", "Potency": "inactive"},
      {"smiles": "C[C@]12C=CC(=O)C=C1CC[C@@H]1[C@@H]2[C@@H](O)C[C@@]2(C)[C@@H]1CC[C@]2(O)C(=O)CO", "Potency": "inactive"},
      {"smiles": "C=C1c2cccc(O)c2C(O)=C2C(=O)[C@@]3(O)C(O)=C(C(N)=O)C(=O)[C@@H](N(C)C)[C@@H]3[C@@H](O)[C@H]12", "Potency": "inactive"},
      {"smiles": "NC(N)=Nc1nc(CSCCC(N)=NS(N)(=O)=O)cs1", "Potency": "inactive"},
      {"smiles": "O=c1[nH]c(=O)n([C@H]2C[C@@H](O)[C@@H](CO)O2)cc1C(F)(F)F", "Potency": "inactive"},
      {"smiles": "COc1c(C)c2c(c(O)c1CC=C(C)CCC(=O)O)C(=O)OC2", "Potency": "inactive"},
      {"smiles": "O=C1C(CCC(O)c2ccc(F)cc2)C(c2ccc(O)cc2)N1c1ccc(F)cc1", "note": "(centres undefined)", "Potency": "inactive"},
      {"smiles": "CC(=O)OCC(=O)[C@@]12OC(C)(C)O[C@H]1C[C@H]1[C@@H]3C[C@H](F)C4=CC(=O)C=C[C@]4(C)[C@@]3(F)[C@@H](O)C[C@@]12C", "Potency": "inactive"},
      {"smiles": "C[C@@H]1O[C@@H](O[C@H]2CC[C@@]3(C)[C@H](CC[C@@H]4[C@H]3C[C@@H](O)[C@]3(C)[C@@H](C5=CC(=O)OC5)CC[C@]43O)C2)C[C@H](O)[C@@H]1O[C@H]1C[C@H](O)[C@H](O[C@H]2C[C@H](O)[C@@H](O)[C@@H](C)O2)[C@H](C)O1", "note": "(stereo in doubt)", "Potency": "inactive"},
      {"smiles": "Cn1c(=O)c(Oc2ccc(F)cc2F)cc2cnc(NC3CCOCC3)nc21", "Potency": "inactive"},
      {"smiles": "CC[C@H](NC(=O)[C@H](C)NC)C(=O)N1C[C@@H](O)C[C@H]1Cc1c(-c2[nH]c3cc(F)ccc3c2C[C@H]2C[C@H](O)CN2C(=O)[C@H](CC)NC(=O)[C@H](C)NC)[nH]c2cc(F)ccc12", "Potency": "inactive"},
      {"smiles": "CCOC(=O)[C@H]1O[C@H]1C(=O)N[C@@H](CC(C)C)C(=O)NCCC(C)C", "Potency": "inactive"},
      {"smiles": "CN[C@@H]1[C@@H](O)[C@@H](O[C@@H]2[C@@H](O)[C@H](O[C@H]3O[C@H](CN)[C@@H](O)[C@H](O)[C@@H]3O)[C@@H](N)C[C@@H]2NC(=O)[C@@H](O)CN)OC[C@]1(C)O", "Potency": "inactive"},
      {"smiles": "NC(=O)c1ncn([C@@H]2O[C@H](CO)[C@@H](O)[C@@H]2O)n1", "Potency": "inactive"},
      {"smiles": "Cc1[nH]c(C=C2C(=O)Nc3ccc(S(=O)(=O)N(C)c4cccc(Cl)c4)cc32)c(C)c1C(=O)N1CCN(C)CC1", "Potency": "inactive"},
      {"smiles": "CC(=O)N1CCN(c2ccc(OCc3nn(C)c(C)c3-c3cccc4c(CCCOc5cc(C)c(Cl)c(C)c5)c(C(=O)O)n(Cc5cccnc5)c34)cc2)CC1", "Potency": "inactive"},
      {"smiles": "Cn1cc(-c2ccc3nnc(Sc4ccc5ncccc5c4)n3n2)cn1", "Potency": "inactive"},
      {"smiles": "O=c1[nH]c(=O)n([C@H]2C[C@@H](O)[C@@H](CO)O2)cc1I", "Potency": "inactive"},
      {"smiles": "COc1c(C)c2c(c(O)c1CC=C(C)CCC(=O)OCCN1CCOCC1)C(=O)OC2", "Potency": "inactive"}
    ]}
  ]
}
